CSC inhib: cancer stem cell inhibition | hit rate 1.1% among 300,000 | cancer stem cell-like cells viability, luminescence | inhibition, % at 7.5 µM; in the data active means inhibition above about 75%; inconclusive means no clear call, values can overlap the other calls; tested in HMLE shEcad cells
Calb FLC: affects C. albicans growth with fluconazole | C. albicans CaCi-2 (fluconazole-resistant clinical isolate) + fluconazole, Alamar Blue growth, 48 h | growth inhibition, % (test concentration not listed) | hit rate 0.57% among 300,000;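 active means growth inhibition above about 58% in most replicates, limit read from the data, passing the limit was not always enough; inconclusive means exactly half the replicates above a set limit; inactive means most replicates below a set limit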;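 further: all wells also contain fluconazole at 8 µg/ml as a sub-toxic cotreatment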
ALR H2O2 inh: human ALR oxidase inhibition via reduced H2O2; P55789; purified ALR, DTT oxidation, H2O2 HRP-luminol luminescence; inhibition, % (no concentration beside the values); hit rate 3.8% among 290,000; AID 485317;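 active means mean replicate inhibition above about 79%, with every replicate also reaching it, limit read from the data; inconclusive means only one of the two criteria met; inactive means mean below limit and not every replicate reaching it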
PP5 primary: inhibitors of human protein phosphatase 5 (PP5); P53041; purified PP5c, OMFP substrate fluorescence; inhibition, % at 6.7 µM; hit rate 0.18% among 320,000; AID 1987;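 active means inhibition above the campaign's mean inhibition across all tested compounds plus 3 SD, cut at about 9.5% in these data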
Target sequence (P53041 whole entry, looked up): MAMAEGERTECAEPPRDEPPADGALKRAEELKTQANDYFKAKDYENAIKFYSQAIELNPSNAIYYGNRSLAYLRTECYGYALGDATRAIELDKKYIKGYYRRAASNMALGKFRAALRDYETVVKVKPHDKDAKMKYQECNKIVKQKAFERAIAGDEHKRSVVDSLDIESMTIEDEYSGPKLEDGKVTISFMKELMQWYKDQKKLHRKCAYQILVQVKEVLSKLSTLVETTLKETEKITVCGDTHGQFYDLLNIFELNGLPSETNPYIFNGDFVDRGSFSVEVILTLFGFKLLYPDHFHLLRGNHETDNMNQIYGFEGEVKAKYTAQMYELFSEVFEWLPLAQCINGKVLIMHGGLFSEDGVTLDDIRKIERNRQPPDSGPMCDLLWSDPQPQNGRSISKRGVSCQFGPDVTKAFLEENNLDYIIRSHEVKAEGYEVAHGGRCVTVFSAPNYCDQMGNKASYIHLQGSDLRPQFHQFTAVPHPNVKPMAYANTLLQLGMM
PP1 inh: blocks human PP1-alpha phosphatase, a PP5 counter-screen; purified PP1alpha, OMFP fluorescence; P62136; AID 2235; inhibition, % at 6.7 µM; hit rate 0.9% among 320,000;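 active means inhibition above the mean inhibition of all tested compounds plus 3 SD, computed separately for each screening campaign, cut at about 15% in these data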
Large screens that a line does not name were inactive; ! = a repeat was not active. The list is not random: actives were taken first. Their share in the collection is about 5.4%.

Cc1c(N=Cc2ccccn2)c(=O)n(-c2ccccc2)n1C	ALR H2O2 inh 98
Cc1oc(-c2ccccc2Cl)nc1CS(=O)CC(=O)NC1CC1 (centres undefined)	ALR H2O2 inh 99
COc1ccc(OC)c(NC(=O)C(Sc2ccccc2)c2ccccc2)c1 (centres undefined)	none (no result: ALR H2O2 inh)
COc1ccc(-c2cn(CCc3c[nH]c4ccccc34)nn2)cc1	CSC inhib 96
CCOc1cccc(/C=N/NC(=O)CC2C(=O)NN=C2C)c1O (centres undefined)	ALR H2O2 inh 98.2
COc1ccc(NC(=O)Nc2cccs2)cc1OC	none
Cn1cnnc1SCC(=O)Nc1ccc(S(N)(=O)=O)cc1	ALR H2O2 inh 94
Fc1ccc2nc(C3CCN(Cc4nc(CC5CC5)no4)CC3)[nH]c2c1	none (no result: CSC inhib)
CN(C)S(=O)(=O)c1cccc(NC(=S)NCCCn2ccnc2)c1	none
Cc1ccc(Nc2nc(N)nc(CSc3nncn3C)n2)cc1	none
CCN1C/C(=C/c2cccc([N+](=O)[O-])c2)C(=O)/C(=C/c2cccc([N+](=O)[O-])c2)C1	CSC inhib 85 (no result: Calb FLC)
N#Cc1cccc(NC(=O)CSc2sc3c(O)cc(=O)[nH]c3c2C#N)c1	ALR H2O2 inh 99
CC(/C=N/Nc1nnc2c(n1)[nH]c1ccccc12)=C\c1ccco1	PP1 inh 16
O=S(=O)(/N=C(/Sc1ccccc1)c1ccccc1)c1ccccc1	ALR H2O2 inh 98
COc1ccc(Br)cc1/C=N/N1C(=O)CSC1=S	none
CCC(C)NC(=O)CNC(=O)Cn1c(C)cc2ccccc2c1=O (centres undefined)	none
C=CCNC(=S)NNC(=O)c1ccc(Br)cc1	none
COc1ccc(-c2nc(CS(=O)(=O)CC(=O)NC3CCCCC3C)c(C)o2)cc1 (centres undefined)	none
COc1ccc(C2=Nn3c([n+](C)c4ccccc43)SC2)cc1	none
Cc1ccc(C(=O)/C=C/c2cc(Br)cc(Br)c2O)o1	CSC inhib 93.9
O=C(NCc1ccccc1Cl)c1cccc(C(F)(F)F)c1	none
COc1cc(/C=C(/C#N)c2ccc(F)cc2)ccc1OCc1ccc(C(=O)O)o1	ALR H2O2 inh 97
Cc1noc(NS(=O)(=O)c2ccc(NC(=O)c3oc4ccc(Cl)cc4c3C)cc2)c1C	ALR H2O2 inh 98
Cc1cc(NC(=O)CN2CCCC(C)C2)no1 (centres undefined)	none
O=C(N/N=C/c1ccc(O)cc1)c1cc(-c2ccccc2)nc2ccccc12	none
Cc1ccc(NC2CCCN(C(=O)c3ccc(-n4ccnc4)cc3)C2)cc1C (centres undefined)	none
Cc1cc(C(=O)O)cc(S(=O)(=O)Nc2c(C)nn(C)c2C)c1C	none (no result: Calb FLC, PP5 primary, PP1 inh)
Fc1ccc(N/N=C/c2cccnc2)c(F)c1	Calb FLC 112.0
Cc1nnc(NC(=O)c2ccc(S(=O)(=O)N3CC(C)OC(C)C3)cc2)o1 (centres undefined)	none
N/C(=N\NS(=O)(=O)c1ccccc1Cl)c1ccccn1	ALR H2O2 inh 83
COc1cc(/C=C/C(=O)O)cc(S(=O)(=O)NCC2CCCO2)c1OC (centres undefined)	none (no result: ALR H2O2 inh)
Cc1ccccc1C(=O)Nc1cccc(-c2cn3ccccc3n2)c1	none
Cc1ccc(NC2c3ncccc3C(=O)N2Cc2ccc(F)cc2)cc1 (centres undefined)	ALR H2O2 inh 97
Cc1cc(C(=O)CN2C(=O)CCC2=O)c(C)n1Cc1ccccc1	ALR H2O2 inh 94.1
Cc1cc(NCCCN2CCOCC2)n2nc(C)c(-c3ccccc3)c2n1	none (no result: ALR H2O2 inh)
COc1ccc(-c2cnc(SCC(=O)Nc3ccc4c(c3)OCO4)n2Cc2ccco2)cc1	none (no result: CSC inhib, ALR H2O2 inh, PP5 primary, PP1 inh)
COC(=O)CSc1nc2sc3c(c2c(=O)n1C1CCCCC1)CCN(C)C3	ALR H2O2 inh 92
COc1ccc(Cn2c(-c3ccc(OC)cc3)n[nH]c2=S)cc1	ALR H2O2 inh 94.7
COc1ccc(C(=O)N2CCN(c3cccc(Cl)c3)CC2)cc1	none
CCc1ccc(-c2csc3[n+]2CCN3C(C)=O)cc1	ALR H2O2 inh 99
CSc1nsc(SCC(=O)Nc2ccc(O)c(C(=O)O)c2)n1	ALR H2O2 inh 82 (no result: CSC inhib)
COC(=O)c1ccc(Cn2nnc3c(=O)[nH]c(C4CCN(S(=O)(=O)c5cc(C)ccc5C)CC4)nc32)cc1	PP1 inh 16 (no result: CSC inhib)
COc1cc(-c2cc(=O)c3ccccc3o2)ccc1O	ALR H2O2 inh 99
S=c1[nH]nc(Nc2cccc(Cl)c2)s1	ALR H2O2 inh 99
Cc1cccc(OCc2nc(C#N)c(N3CC(C)CC(C)C3)o2)c1 (centres undefined)	none (no result: ALR H2O2 inh)
NC(=O)C1CCN(C(=O)CSc2nc3ccccc3s2)CC1	ALR H2O2 inh 98
O=C1ON=C(c2ccccc2)/C1=C/c1ccc(-c2ccccc2[N+](=O)[O-])o1	none (no result: Calb FLC)
Oc1cccc(C(O)CNCc2ccc(OCc3ccc(Cl)cc3Cl)cc2)c1 (centres undefined)	CSC inhib 78
CC(=O)c1ccc(NC(=O)CSc2nc(=O)cc(N)n2-c2ccccc2)cc1	ALR H2O2 inh 99
CC1Cc2ccccc2N1C(=O)CSCC(=O)O (centres undefined)	none
CN(c1nnc(N)s1)C1CCCCC1	ALR H2O2 inh 99
Cc1ccc(C(C2=C(O)CC(C)(C)CC2=O)C2C(=O)CC(C)(C)CC2=O)o1 (centres undefined)	ALR H2O2 inh 97.0
CCN(CC)c1ccc(-n2c(C)c(C(C)=O)c(C(C)=O)c2C)cc1	none (no result: ALR H2O2 inh)
O=C(COc1ccc(Br)cc1)Nc1ccncc1	none
Cc1nc2c3ccccc3n(CC#N)c(=O)n2n1	none
CCc1nnc(NC(=O)c2ccc(S(=O)(=O)N(C)c3ccccc3)cc2)o1	PP1 inh 16.4
N#Cc1ccc(NC(=O)Nc2ccc(Oc3ccc(NC(=O)Nc4ccc(C#N)cc4)cc3)cc2)cc1	PP1 inh 17 (no result: ALR H2O2 inh)
Cc1nn(C)c(C(=O)N/N=C/c2cccnc2)c1Cl	none
O=C(C1CC1)N1CCN(c2ccc(O)cc2)CC1	ALR H2O2 inh 99.5
CCN(CC)CCSc1nnc2c3ccccc3n(Cc3ccccc3)c2n1	CSC inhib 79
CCc1cc(=O)oc2c(CN3CCCC3)c(O)c(Cl)cc12	none
COc1cc(C2(c3ccc(O)c(OC)c3)C(=O)Nc3c(C)cc(Br)cc32)ccc1O	ALR H2O2 inh 80
CCCc1ccc(C(=O)NNc2cccc(C)c2)cc1	CSC inhib 77.1, Calb FLC 97.0
N#Cc1nc(-c2ccccc2)oc1NCCCn1ccnc1	none
COC(=O)c1ccc(NC(=O)CSc2nc(=O)cc(N)n2-c2ccccc2)cc1	ALR H2O2 inh 99
COc1ccc(-n2c(Cc3cc(=O)[nH]c(=O)[nH]3)nnc2SCC(=O)Nc2cc(C(F)(F)F)ccc2Cl)cc1	none
COc1ccc(N2CCN(S(=O)(=O)CCNS(=O)(=O)c3ccccc3)CC2)cc1	none
COc1cc(CC(=O)Nc2ccccc2N2CCCCC2)cc(OC)c1OC	none (no result: CSC inhib)
Fc1cccc(CN2CCC(Cc3ccccc3)CC2)c1	none
